Among the data in PubChem BioAssay AID720706 (Broad Institute, 2013) are GFP signal change (wild-type ribosome), OD600 change and RFP signal change values, retold here.

Screen size: about 350,000 compounds; about 5,500 (1.6%) were called active.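 Rule for the calls: active = significant combined selectivity score with lowered wild-type GFP, culture density cut under 30%, mutant RFP and density less affected; inactive = any of these conditions unmet.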 Many of the other results were omitted from the sample, so actives are more common in it than they were.

A short description of this assay: GFP drop in mixed WT/humanized-ribosome E. coli culture – GFP/RFP fluorescence, OD600, single point, bacterial rRNA inhibitor project, primary screen (AID 720706). The note with it: E. coli WT GFP vs humanized-ribosome RFP mutants, 24 h; GFP signal change (wild-type ribosome): stronger effect = lower value, DMSO median 0, no signal -100; OD600 change: measured here: OD600 growth, DMSO median 0, no signal -100; RFP signal change: measured here: RFP humanized mutant strains, DMSO median 0, no signal -100, concentration not given here.
With `COc1cc(/C=N/NC(=S)Nc2cccnc2)cc(OC)c1O`, the GFP signal change (wild-type ribosome) is 1.59% (inactive), the OD600 change is 0.97% and the RFP signal change is -1.01%.
With `CCCN(C)C[C@@H]1OCCCC[C@H](C)Oc2ccc(NS(=O)(=O)c3ccc(C)cc3)cc2C(=O)N([C@H](C)CO)C[C@@H]1C`, the GFP signal change (wild-type ribosome) was -0.00475% (inactive), the OD600 change amounted to -4.83% and the RFP signal change was 1.63%.
For `CCCOc1ccc(NC(=O)CC2C(=O)N(C)C(=S)N2Cc2ccc3c(c2)OCO3)cc1` (stereo unspecified), in that order: -21.2% (active), -17.1% and 1.22%.
For `CCCC#Cc1ccc([C@H]2[C@@H](CO)N3CCCCN(S(=O)(=O)Cc4ccccc4)C[C@H]23)cc1`, in that order: -54.1% (inactive), -75.8% and -7.77%.
For `CC(=O)C(CC(=O)N1CCCC1)C(=O)Nc1ccc(Cl)cc1` (stereo unspecified), in that order: 1.69% (inactive), 9.42% and 0.378%.
Regarding `Cc1ccc(S(=O)(=O)CCC(=O)OCc2ccccc2)cc1`, the GFP signal change (wild-type ribosome) is 0.84% (inactive), the OD600 change was 1.2% and the RFP signal change was 2.56%.
For `O=C(N[C@H]1CC[C@@H](CCNS(=O)(=O)Cc2ccccc2)O[C@H]1CO)c1ccccc1F`, in that order: 1.77% (inactive), 2.62% and 1.25%.
For `CCOc1ccc2nc(N(CCN(C)C)C(=O)c3ccc4ccccc4c3)sc2c1`, in that order: -29.3% (active), -1.85% and 4.17%.
With `CCN(CC(=O)NCc1ccc(F)cc1)S(=O)(=O)c1ccc(Cl)s1`, the GFP signal change (wild-type ribosome) is -6.72% (inactive), the OD600 change was -25.1% and the RFP signal change was -2.95%.
For `C[C@H](CO)N1C[C@H](C)[C@H](CN(C)C(=O)Nc2cccc3ccccc23)OCCCC[C@H](C)Oc2ccc(NC(=O)Nc3ccc4c(c3)OCO4)cc2C1=O`, in that order: 2.1% (inactive), 5.33% and -1.79%.
For `COc1ccc(NS(=O)(=O)c2ccc(Oc3c(C#N)cccc3C#N)cc2)cc1`, in that order: -33% (active), -6.7% and -3.93%.
For `Cn1nc(-c2ccc(Cl)cc2)c2cc(C(=O)NCc3ccco3)sc21`, in that order: -29.9% (inactive), -25.9% and -16.6%.
As to `CCCCn1c(-c2cccc(C)c2)nc2cc3[nH]c(=O)c(C(C)C)nc3cc21`, the GFP signal change (wild-type ribosome) was -29.5% (inactive), the OD600 change was -62% and the RFP signal change is 13.5%.
For `COc1ccccc1OCCNc1cc(N2CCOCC2)ccc1[N+](=O)[O-]`, in that order: -27.3% (active), -18.1% and -0.933%.
For `S=c1nc2ccccc2c2nc(-c3cccnc3)[nH]n12`, in that order: -0.36% (inactive), -3.58% and -4.9%.
For `O=c1oc(-c2ccccc2NS(=O)(=O)c2ccc(Cl)cc2)nc2ccccc12`, the GFP signal change (wild-type ribosome) was -33.6% (active), the OD600 change is -24.4% and the RFP signal change is 0.207%.
For `CC(C)NC(=O)N(C)C[C@H]1Oc2ccc(N)cc2CC(=O)N(C)C[C@H]1C`, in that order: 1.15% (inactive), 1.28% and -1.08%.
For `O=C(NCCc1ccccc1)c1cccc(NC(=O)c2ccccc2)c1`, in that order: -23.9% (active), -10% and 0.86%.
For `CSc1nnc(NC(=O)c2nc(S(=O)(=O)Cc3ccc(C)cc3)ncc2Cl)s1`, in that order: 2.78% (inactive), -0.98% and 0.486%.
`CCC(=O)N[C@H]1CC[C@@H](CC(=O)NCC2CC2)O[C@@H]1CO`: the GFP signal change (wild-type ribosome) was 3.28% (inactive), the OD600 change was found to be 7.08% and the RFP signal change was 3.11%.
For `C[C@@H](C(=O)N(C)C[C@H]1OCc2ccccc2-c2c(n(C)c3ccccc23)C(=O)N([C@@H](C)CO)C[C@@H]1C)c1ccccc1`, in that order: -2.7% (inactive), -4.37% and 3.17%.
For `COc1ccc(NC(=O)Nc2ccc3c(c2)C(=O)N([C@@H](C)CO)C[C@@H](C)[C@@H](CN(C)Cc2ccncc2)OCCCC[C@@H](C)O3)cc1`, in that order: -3.01% (inactive), -5.38% and 9.15%.
Regarding `Oc1ccc(-n2nnnc2SCc2c(F)cccc2Cl)cc1`, the GFP signal change (wild-type ribosome) is -53.5% (inactive), the OD600 change was determined as -72.8% and the RFP signal change was -14.2%.
For `CN(C)C(=O)c1ccc(-c2ccc(C3[C@@H]4CN(S(=O)(=O)c5cccc(Cl)c5)C[C@H]3N4)cc2)cc1` (stereo partly specified), in that order: -4.17% (inactive), -4.3% and 1.15%.
On to `COc1ccc(CN2[C@H](CO)[C@@H]3c4ccccc4N(C(=O)C4CC4)C[C@@H]32)cc1`, for which the GFP signal change (wild-type ribosome) is -9.79% (inactive), the OD600 change turned out to be -9.13% and the RFP signal change is -1.21%.
For `Cc1ccc(OCCCn2c(=O)oc3ccccc32)cc1`, in that order: -33.5% (active), -20.9% and -1.83%.
For `COc1ccc(-c2ccc3n(c2=O)C[C@@H]2[C@@H](CO)[C@H](C(=O)Nc4ccccc4)[C@H]3N2C)cc1`, in that order: -5.3% (inactive), -0.765% and -2.67%.
In the case of `CC1CCN(C(=S)c2ccc(-c3ccc(Cl)cc3Cl)o2)CC1`, the GFP signal change (wild-type ribosome) was -16.5% (inactive), the OD600 change is -16.4% and the RFP signal change is -6.12%.
`CC[C@]1(C(=O)OC)[C@H]2C(=O)N(Cc3ccccc3)C(=O)[C@H]2[C@H]2CN=C(SCc3ccc(C#N)cc3)N21`: the GFP signal change (wild-type ribosome) is -22.2% (active), the OD600 change is -6.29% and the RFP signal change was 8.89%.
On to `O=C(CNC(=O)Cc1ccccc1)N=Nc1c(O)[nH]c2ccc(Br)cc12`, for which the GFP signal change (wild-type ribosome) is -1.63% (inactive), the OD600 change is 10% and the RFP signal change amounted to 0.336%.
With `CNC[C@@H]1Oc2ccc(NC(C)=O)cc2CC(=O)N(C)C[C@@H]1C`, the GFP signal change (wild-type ribosome) was -0.631% (inactive), the OD600 change is 1.55% and the RFP signal change is 0.729%.
For `O=C(NCCc1c[nH]c2ccccc12)c1cc2ccccc2oc1=O`, in that order: -5% (inactive), 0.635% and -0.892%.
On to `CC(=O)N1[C@@H]2c3ccc(-c4ccccc4)c(=O)n3C[C@@H]2[C@@H](CO)[C@@H]1C(=O)NCc1ccccc1F`, for which the GFP signal change (wild-type ribosome) was 1.92% (inactive), the OD600 change was 0.235% and the RFP signal change is 0.825%.
For `Cc1noc(C)c1NC(=O)N(C)C[C@H]1OCCCC[C@@H](C)Oc2ccc(NC(=O)NC(C)C)cc2C(=O)N([C@@H](C)CO)C[C@H]1C`, in that order: -0.208% (inactive), -7.75% and -1.31%.
Turning to `COc1ccccc1N1CCN(C(=O)c2cc3c(-c4ccc(Cl)cc4)nn(C)c3s2)CC1`, the GFP signal change (wild-type ribosome) is 0.925% (inactive), the OD600 change turned out to be 11.2% and the RFP signal change is 2.25%.
For `C[C@@H]1CN([C@@H](C)CO)S(=O)(=O)c2ccc(C#C[C@@H](C)O)cc2O[C@@H]1CN(C)C(=O)Cc1ccccn1`, in that order: 3.39% (inactive), 0.98% and -0.13%.
For `CCOc1ccccc1N1CCN(C(=O)c2ccc3[nH]c(C)c(C)c3c2)CC1`, in that order: -34.6% (active), -17.6% and 7.07%.
For `COc1ccc(C2/C(=C(/O)c3ccccc3)C(=O)C(=O)N2C)c(OC)c1` (stereo unspecified), in that order: -2.38% (inactive), 2.38% and -3.31%.
On to `COCc1cn(CC[C@H]2CC[C@H](NC(=O)c3ccncc3)[C@H](CO)O2)nn1`, for which the GFP signal change (wild-type ribosome) was 1.82% (inactive), the OD600 change is 6.54% and the RFP signal change is -3.21%.
For `Cc1ccc(CNC(=O)c2cc(-c3ccccc3C)n(CC3CC(c4cccc([N+](=O)[O-])c4)=NO3)n2)cc1` (stereo unspecified), in that order: 6.99% (inactive), 10.7% and -2.49%.
For `O=C(CN1CCOCC1)Nc1cccc([N+](=O)[O-])c1`, in that order: 31.7% (inactive), 26.8% and 1.38%.
For `COc1ccc(/C=C/C(=O)Nc2cccnc2)cc1OC`, in that order: -20.8% (active), -6.64% and -4.77%.
